Several values for one entry are separate records, joined by “and”; a condition that tells them apart may be missing. Equal entries are not always repeated. Activity calls are given as the source filed them. The calls were made as follows: active = hit-call score of the fitted dose curve at least 0.9, where 1 is the maximum; inactive = score below 0.9.
Read-out: not listed separately
Assay: BSK_CASM3C_Proliferation: Cell Proliferation Assessment in the BioMAP Diversity Plus: CASM3C Assay (AID 2283047);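 also: sulforhodamine B total protein stain as relative cell number at 560 nm; sub-confluent cells exposed 48 h before staining; fitted both ways against DMSO so gain or loss of cell number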
Settings: primary human coronary artery smooth muscle cells

Row | Compound | outcome | AC50
1 | Nc1nc2ncc(CNc3ccc(C(=O)N[C@@H](CCC(=O)O)C(=O)O)cc3)nc2c(=O)[nH]1 | inactive | –
2 | COCCOCCOCCOC | inactive | –
3 | COCCOc1cc2cc(C(=O)NC3CCN(C(C)C)CC3)n(CC(=O)Nc3ccc(Cl)cn3)c2cn1 | inactive | –
4 | CC(C)CCCCCCCOC(=O)CCCCC(=O)OCCCCCCCC(C)C | inactive | –
5 | O=C(CCCCCCCCc1cccnc1)N1CCC(C=C(c2ccccc2)c2ccccc2)CC1 | – | 35.4 µM (active)
6 | CCc1cc(SCc2sc(-c3ccc(C(F)(F)F)cc3)nc2CN2CCN(c3ccc(OC)cc3)CC2)ccc1OCC(=O)O | – | 15.8 µM (active)
7 | Cn1c(=O)c2c(ncn2C)n(C)c1=O | inactive | –
8 | Cn1c(=O)cc(Oc2ccc(F)cc2F)c2cnc(NCC(C)(C)O)nc21 | inactive | –
9 | CC(C)CCO | inactive | –
10 | O=c1n(CC2CO2)c(=O)n(CC2CO2)c(=O)n1CC1CO1 (stereo not drawn) | – | 1.85 µM (active)
11 | CCNc1ccccc1 | inactive | –
12 | CCOCCOCCOCCO | inactive | –
13 | COc1ccc2sc(C(=O)Nc3nnn[nH]3)c(OC(C)C)c2c1 | – | 11.1 µM (active)
14 | Cc1[nH]cnc1C[C@H]1CCc2c(C)c3ccccc3n2C1=O | – | 26.4 µM (active)
15 | COC(=O)c1ccccc1O | inactive | –
16 | CC(C)=CCC/C(C)=C/CO | inactive | –
17 | CC(C)CCCCCCOC(=O)c1ccc(C(=O)OCCCCCCC(C)C)c(C(=O)OCCCCCCC(C)C)c1 | inactive | –
18 | COc1ccc(/C=C/S(=O)(=O)NC(=O)c2ccc(C)cc2Cl)cc1 | – | 18.9 µM (active)
19 | CCN(C(=O)c1cc(C)cc(OC[C@H](C)Nc2ccncc2)c1)C(C)C | inactive | –
20 | CCCN(C1CCN(C(=O)C2CCNCC2)CC1)[C@@H]1CCc2ccc(OC)cc2C1 | inactive | –
21 | Cc1c(-c2cccnc2)c2ccccc2n1CCCCC(=O)O | inactive | –
22 | CC[C@H]1OC(=O)[C@H](C)[C@@H](O[C@H]2C[C@@](C)(OC)[C@@H](O)[C@H](C)O2)[C@H](C)[C@@H](O[C@@H]2O[C@H](C)C[C@H](N(C)C)[C@H]2O)[C@](C)(O)C[C@@H](C)C(=O)[C@H](C)[C@@H](O)[C@]1(C)O | inactive | –
23 | CN(C)c1ccc(N=NS(=O)(=O)O)cc1 | inactive | –
24 | O=c1[nH]c2ccc(S(=O)CCN3CCC(Cc4ccc(F)cc4)CC3)cc2o1 (stereo not drawn) | inactive | –
25 | Cn1cnc([N+](=O)[O-])c1Sc1ncnc2nc[nH]c12 | – | 10.2 µM (active) and 12 µM (active) and 4.25 µM (active)
26 | CCOC(=O)CC(CC(=O)OCC)(OC(C)=O)C(=O)OCC | inactive | –
27 | O=C(OC[C@H]1O[C@@H](OC(=O)c2cc(O)c(O)c(OC(=O)c3cc(O)c(O)c(O)c3)c2)[C@H](OC(=O)c2cc(O)c(O)c(OC(=O)c3cc(O)c(O)c(O)c3)c2)[C@@H](OC(=O)c2cc(O)c(O)c(OC(=O)c3cc(O)c(O)c(O)c3)c2)[C@@H]1OC(=O)c1cc(O)c(O)c(OC(=O)c2cc(O)c(O)c(O)c2)c1)c1cc(O)c(O)c(OC(=O)c2cc(O)c(O)c(O)c2)c1 | – | 10 µM (active)
28 | CC(C)=CCCC(C)=CC=O | inactive | –
29 | CCOc1cccc(-n2cc(C(=O)N3CCN(c4cc(C(=O)O)c5ccccc5c4)CC3)nc2-c2ccc(C)cc2)c1 | – | 30.4 µM (active)

Read-out: Monokine induced gamma interferon (MIG), CXCL9 (gene 4283)
Assay: BSK_CASM3C_MIG: BioMAP Diversity Plus: CASM3C Assay for Monokine induced gamma interferon (MIG) Biomarker Activity (AID 2283048);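 also: MIG protein level measured by ELISA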
Settings: primary human coronary artery smooth muscle cells; actives raise or lower the signal

Row | Compound | outcome | AC50
30 | Nc1nc2ncc(CNc3ccc(C(=O)N[C@@H](CCC(=O)O)C(=O)O)cc3)nc2c(=O)[nH]1 | inactive | –
31 | COCCOCCOCCOC | inactive | –
32 | COCCOc1cc2cc(C(=O)NC3CCN(C(C)C)CC3)n(CC(=O)Nc3ccc(Cl)cn3)c2cn1 | inactive | –
33 | CC(C)CCCCCCCOC(=O)CCCCC(=O)OCCCCCCCC(C)C | inactive | –
34 | O=C(CCCCCCCCc1cccnc1)N1CCC(C=C(c2ccccc2)c2ccccc2)CC1 | – | 38.3 µM (active)
35 | CCc1cc(SCc2sc(-c3ccc(C(F)(F)F)cc3)nc2CN2CCN(c3ccc(OC)cc3)CC2)ccc1OCC(=O)O | – | 39.1 µM (active)
36 | Cn1c(=O)c2c(ncn2C)n(C)c1=O | inactive | –
37 | Cn1c(=O)cc(Oc2ccc(F)cc2F)c2cnc(NCC(C)(C)O)nc21 | inactive | –
38 | CC(C)CCO | inactive | –
39 | O=c1n(CC2CO2)c(=O)n(CC2CO2)c(=O)n1CC1CO1 (stereo not drawn) | inactive | –
40 | CCNc1ccccc1 | inactive | –
41 | CCOCCOCCOCCO | inactive | –
42 | COc1ccc2sc(C(=O)Nc3nnn[nH]3)c(OC(C)C)c2c1 | inactive | –
43 | Cc1[nH]cnc1C[C@H]1CCc2c(C)c3ccccc3n2C1=O | inactive | –
44 | COC(=O)c1ccccc1O | inactive | –
45 | CC(C)=CCC/C(C)=C/CO | inactive | –
46 | CC(C)CCCCCCOC(=O)c1ccc(C(=O)OCCCCCCC(C)C)c(C(=O)OCCCCCCC(C)C)c1 | inactive | –
47 | COc1ccc(/C=C/S(=O)(=O)NC(=O)c2ccc(C)cc2Cl)cc1 | inactive | –
48 | CCN(C(=O)c1cc(C)cc(OC[C@H](C)Nc2ccncc2)c1)C(C)C | inactive | –
49 | CCCN(C1CCN(C(=O)C2CCNCC2)CC1)[C@@H]1CCc2ccc(OC)cc2C1 | inactive | –
50 | Cc1c(-c2cccnc2)c2ccccc2n1CCCCC(=O)O | inactive | –
51 | CC[C@H]1OC(=O)[C@H](C)[C@@H](O[C@H]2C[C@@](C)(OC)[C@@H](O)[C@H](C)O2)[C@H](C)[C@@H](O[C@@H]2O[C@H](C)C[C@H](N(C)C)[C@H]2O)[C@](C)(O)C[C@@H](C)C(=O)[C@H](C)[C@@H](O)[C@]1(C)O | inactive | –
52 | CN(C)c1ccc(N=NS(=O)(=O)O)cc1 | inactive | –
53 | O=c1[nH]c2ccc(S(=O)CCN3CCC(Cc4ccc(F)cc4)CC3)cc2o1 (stereo not drawn) | inactive | –
54 | Cn1cnc([N+](=O)[O-])c1Sc1ncnc2nc[nH]c12 | inactive | –
55 | CCOC(=O)CC(CC(=O)OCC)(OC(C)=O)C(=O)OCC | inactive | –
56 | O=C(OC[C@H]1O[C@@H](OC(=O)c2cc(O)c(O)c(OC(=O)c3cc(O)c(O)c(O)c3)c2)[C@H](OC(=O)c2cc(O)c(O)c(OC(=O)c3cc(O)c(O)c(O)c3)c2)[C@@H](OC(=O)c2cc(O)c(O)c(OC(=O)c3cc(O)c(O)c(O)c3)c2)[C@@H]1OC(=O)c1cc(O)c(O)c(OC(=O)c2cc(O)c(O)c(O)c2)c1)c1cc(O)c(O)c(OC(=O)c2cc(O)c(O)c(O)c2)c1 | inactive | –
57 | CC(C)=CCCC(C)=CC=O | inactive | –
58 | CCOc1cccc(-n2cc(C(=O)N3CCN(c4cc(C(=O)O)c5ccccc5c4)CC3)nc2-c2ccc(C)cc2)c1 | – | 19.2 µM (active)

— PubChem BioAssay (EPA / NIEHS)
